# Assay outcomes: PubChem BioAssay, several laboratories
# Ins promoter up = MIN6 insulin promoter up-regulation; MIN6 insulin promoter-GFP reporter, high-content imaging; stronger effect = higher value; z-score at 5 µM; hit rate 0.3% among 190,000; AID 1625;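 active = z-score above 3 at 5 µM with at least 500 cells counted in the well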
# PERK inh = human PERK inhibition, primary cell-based screen; Q9NZJ5; CHO PERK-DD fusion, SEAP luminescence translation reporter; inhibition, % at 5.6 µM; hit rate 0.17% among 220,000; AID 1416;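 active = inhibition above the mean inhibition of all tested compounds plus 3 SD, set separately per screening campaign, cut at about 2.9% in these data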;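 note: PERK kinase domain activated by AP20187 dimerizer at 100 nM; 0% = DMSO with dimerizer and 100% = rapamycin at 8.4 µM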
# INS promoter inh = TRM-6 insulin promoter activity inhibition. AID 1273. TRM-6 cells (human fetal islet line), insulin promoter-eGFP reporter, imaging; reporter expression induced with tamoxifen. hit rate 0.9% among 130,000. inhibition, % at 2 µM;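 active = inhibition above the mean plus 3 SD, with well images judged a real hit on visual review, cut at about 60% in these data, passing the limit was not always enough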
# eIF4E 4G PPI = blocks eIF4E binding to eIF4G | AID 782 | TR-FRET eIF4E-eIF4GI(517-606) binding, 2 h | inhibition, % at 21.7 µM | hit rate 0.37% among 220,000;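 active = inhibition above about 30%, limit read from the data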;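 note: 0% = full FRET control wells and 100% = background wells lacking eIF4GI fragment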
# Target sequence (P63073 whole entry, looked up, the tested form may be a part): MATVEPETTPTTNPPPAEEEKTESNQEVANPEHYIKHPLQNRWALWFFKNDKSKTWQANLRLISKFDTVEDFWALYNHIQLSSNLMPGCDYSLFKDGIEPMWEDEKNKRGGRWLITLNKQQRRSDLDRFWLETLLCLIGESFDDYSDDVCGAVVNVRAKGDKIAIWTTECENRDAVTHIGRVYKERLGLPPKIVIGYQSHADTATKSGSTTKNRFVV
# Target sequence (Q04637 whole entry, looked up, the tested form may be a part): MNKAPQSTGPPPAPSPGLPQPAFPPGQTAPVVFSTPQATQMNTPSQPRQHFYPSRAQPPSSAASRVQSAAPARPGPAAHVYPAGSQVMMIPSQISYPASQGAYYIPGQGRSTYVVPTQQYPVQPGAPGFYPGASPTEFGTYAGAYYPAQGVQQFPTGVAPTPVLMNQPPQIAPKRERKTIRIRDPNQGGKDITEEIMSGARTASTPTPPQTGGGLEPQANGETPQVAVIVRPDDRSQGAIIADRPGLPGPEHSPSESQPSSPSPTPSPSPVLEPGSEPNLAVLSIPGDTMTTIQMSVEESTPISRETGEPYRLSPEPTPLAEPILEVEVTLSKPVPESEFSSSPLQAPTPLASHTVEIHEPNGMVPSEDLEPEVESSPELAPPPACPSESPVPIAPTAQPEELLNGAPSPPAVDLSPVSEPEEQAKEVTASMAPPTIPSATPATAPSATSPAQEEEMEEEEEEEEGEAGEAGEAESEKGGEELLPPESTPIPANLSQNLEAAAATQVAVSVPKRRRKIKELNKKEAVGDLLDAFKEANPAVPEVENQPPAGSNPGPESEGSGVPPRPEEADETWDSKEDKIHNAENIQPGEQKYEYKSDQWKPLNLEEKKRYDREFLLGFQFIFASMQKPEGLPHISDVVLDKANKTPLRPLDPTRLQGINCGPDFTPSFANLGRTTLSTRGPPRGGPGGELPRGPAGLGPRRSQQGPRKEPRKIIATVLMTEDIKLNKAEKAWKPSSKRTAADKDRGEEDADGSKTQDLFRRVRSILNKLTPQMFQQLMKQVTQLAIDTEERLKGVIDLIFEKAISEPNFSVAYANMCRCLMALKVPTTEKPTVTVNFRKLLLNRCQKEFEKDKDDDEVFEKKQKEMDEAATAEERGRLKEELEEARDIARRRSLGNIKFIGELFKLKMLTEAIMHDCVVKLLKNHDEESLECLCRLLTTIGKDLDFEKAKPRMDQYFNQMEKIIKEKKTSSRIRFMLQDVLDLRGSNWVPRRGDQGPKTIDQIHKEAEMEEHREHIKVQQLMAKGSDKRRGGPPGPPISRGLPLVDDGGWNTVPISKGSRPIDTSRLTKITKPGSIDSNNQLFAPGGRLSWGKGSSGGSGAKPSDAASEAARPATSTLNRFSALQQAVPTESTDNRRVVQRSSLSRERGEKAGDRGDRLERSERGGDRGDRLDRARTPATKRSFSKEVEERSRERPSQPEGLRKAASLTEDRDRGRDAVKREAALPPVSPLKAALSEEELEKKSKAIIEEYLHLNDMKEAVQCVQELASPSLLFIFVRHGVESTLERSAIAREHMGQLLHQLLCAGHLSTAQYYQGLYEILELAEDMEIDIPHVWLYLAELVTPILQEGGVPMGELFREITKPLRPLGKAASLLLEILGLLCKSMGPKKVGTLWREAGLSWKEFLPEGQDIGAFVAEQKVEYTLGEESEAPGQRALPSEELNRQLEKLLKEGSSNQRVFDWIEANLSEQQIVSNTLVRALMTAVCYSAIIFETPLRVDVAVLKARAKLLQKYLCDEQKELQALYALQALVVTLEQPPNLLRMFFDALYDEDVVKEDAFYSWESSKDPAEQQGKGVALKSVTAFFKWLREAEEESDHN
# Autophagy mod = alters autophagy in cells. MEF GFP-LC3 puncta imaging; test concentration mostly 10 µM. calls only at 10 µM (by protocol). hit rate 0.98% among 190,000. AID 463193;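 active = percentage of spot-positive cells more than 3 SD above its plate mean, without a fluorescence outlier flag or 80% toxicity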;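 note: spot-positive cell cutoff set from DMSO-treated cells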
# Active calls of the source: *; i = inactive; . = not tested or not shown; + = active, no number; [ ] = another dose, or the depositor's remark. Hits are enriched below; roughly 2% of the tested compounds scored in any of these assays.
SMILES,Ins promoter up,PERK inh,INS promoter inh,eIF4E 4G PPI,Autophagy mod
CC(NC(=O)Cc1ccccc1)C1COc2ccccc2O1 (centres undefined),0.07,3.1*,6,0,i
O=C(c1cc(C2CC2)on1)N1CCN(c2ccccc2)CC1,1.1,0,.,4,i
Nc1c(C(=O)Nc2ccccc2)sc2nc(-c3ccco3)ccc12,0.73,1,80*,2,i
Cc1cc(Br)cn2ccnc12,1.3,3.0*,.,5,i
CN1CCN(c2ccccc2NC(=O)c2sc3ccccc3c2Cl)CC1,-0.15,0,.,-2,i
Cc1c(Cl)cccc1N=c1c([N+](=O)[O-])nn(-c2ccccc2)n1O,.,0,.,3,+
CC1CCCCC1NC(=O)C1CCN(S(=O)(=O)N2CCC3(CC2)OCCO3)CC1 (centres undefined),-0.04,0,9,-2,i
CCN(CCNC(=O)Nc1ccc(Cl)cc1)c1ccccc1,1.5,0,-24,4,+
COCCCNC(=O)/C(C#N)=c1\s/c(=C\c2ccccc2OC(F)F)c(=O)n1CCCOC,1.5,0,.,3,i
CCc1ccc(/C(C)=N\Nc2ccc([N+](=O)[O-])cc2)cc1,1.9,1,-63,1,+
Cc1nn2c3ccccc3n(CCN3CCCCC3)c2nc1=O,0.05,1,-30,8,i
CCc1c(C)c(C#N)c2nc3ccccc3n2c1N1CCN(c2cc(C)ccn2)CC1,0.43,1,3,-1,i
Cc1ccccc1Nc1nc(CSc2nnnn2-c2ccccc2)cs1,-0.26,0,69*,-20,i
S=C(Nc1cccc(Cl)c1Cl)N1CCC2(CC1)OCCO2,-0.39,-1,44,91*,i
CCCN1CCN(C(=O)CCCNC(=O)Cn2cnc3sc(C)c(C)c3c2=O)CC1,1.6,0,-14,36*[fluorescence artefact?],i
O=C1c2ccccc2-c2nc3ncnn3c(-c3ccccc3)c21,.,0,-3,.,i
COc1ccccc1N1CCN(C2CCN(C(=O)COc3ccccc3)CC2)CC1,-0.93,0,.,0,i
CCOCCCNC(=O)c1cc2sc(Cl)cc2n1CC,1.2,1,.,-1,+
Cc1nc2cc(-c3ccc(Cl)cc3)nn2c(NCCN(C)C)c1C,-0.4,0,-5,0,i
CCCCC1=CC2=C(c3ccco3)C(=O)C(C)(OC(=O)c3ccc(OC)cc3)C(=O)C2=CN1CC(C)C (centres undefined),4.3*,.,.,-4,.
Cc1ccc2c(Cl)c(C)c(N3CCCC3)nc2n1,-0.2,0,77*,4,i
COC(=O)c1c(NC(=O)/C=C/C(=O)O)sc(Cc2ccccc2)c1C,-0.2,0,8,7,i
COc1cccc(C2Nc3c(F)cc(Br)cc3C3C=CCC32)c1OC (centres undefined),0.34,1,-17,0,i
Cc1cc(NC(=O)CN2CCOCC2)n(-c2nc3ccccc3s2)n1,0.02,-1,6,7,i
NC(=O)C12CCCC(Br)(CCC1)C2,-0.06,0,.,92*,.
SMILES,Ins promoter up,PERK inh,INS promoter inh,eIF4E 4G PPI,Autophagy mod
CNC(=O)c1nnsc1S(=O)(=O)c1ccc(Cl)cc1,0.44,0,i,-5,i
O=C(CSc1nnc(-c2ccncc2)n1Cc1ccco1)Nc1nc(-c2ccccc2)cs1,-0.38,-1,-11,-16,+
O=C(Nc1ccc(N2CCN(Cc3ccccc3Cl)CC2)cc1)c1cccnc1,.,0,-37,5,i
COc1ccc(Nc2nnc(C)c(=O)[nH]2)c(OC)c1,-0.01,4.2*,.,5,.
Cc1ccc(NC(=O)CSc2nc3[nH]ncc3c(=O)[nH]2)c(C)c1,0.26,1,.,2,i
CCc1ccc(CN(C)CC(=O)Nc2sccc2C#N)cc1,0.21,0,-17,1,i
COc1cccc2c1NC(C(=O)O)C1CC=CC21 (centres undefined),0.01,1,.,48*[fluorescence artefact?],i
Cc1cc(C)cc(C(=O)OCC(=O)NCc2cccs2)c1,0.27,0,23,-1,i
COc1ccc(C(=O)c2sc3nc(-c4ccc(OC)cc4)ccc3c2N)cc1,0.68,1,-245,9,+
O=C(Cn1nnc2ccccc2c1=O)NCC1CCC(C(=O)O)CC1 (centres undefined),-0.24,3.2*,.,2,.
CCC(C(=O)OCC(=O)Nc1ccc(OC)cc1OC)c1ccccc1 (centres undefined),0.18,1,.,3,i
CCCNC(=O)NCCC12CC3CC(CC(C3)C1)C2,0.23,0,47,2,i
Cc1csc2c(N3CCN(C(=O)Nc4ccc(OC(F)(F)F)cc4)CC3)ncnc12,0.02,0,.,3,.
O=c1cc(-c2ccc(Br)cc2)[nH][nH]1,0.33,2.9*,-40,-2,i
CC(C)(C)n1ncc2c(=O)n(Cc3cccc(Cl)c3)cnc21,0.86,1,33,1,i
O=C(OCCN1C(=O)c2cccc3c(N4CCOCC4)ccc(c23)C1=O)c1ccc(Cl)cc1Cl,.,1,.,23,+
COc1ccc(/C=C(\C#N)C(=O)Nc2cccnc2)cc1,0.33,1,32,0,i
Cn1c(SCc2ccc(F)cc2)nnc1-c1cccs1,-0.98,0,71*,5,i
COc1c(C)cc(Br)cc1C(=O)Nc1ccc(Cc2ccncc2)cc1,0.71,-1,.,3,+
Cc1cc(C)cc(C(=O)N2CC(=O)Nc3ccccc32)c1,-2.4,-1,-193,1,+
COc1ccc(NC(=O)CC2C(=O)N(C)C(=S)N2Cc2ccc3c(c2)OCO3)cc1 (centres undefined),-0.09,0,.,23,i
O=C1CCCN1CCCNc1ncnc2c1[nH]c1ccc(Cl)cc12,-0.88,0,81*,3,i
COc1ccc(/C=N/NC(=O)CN(c2ccc(OC)cc2)S(=O)(=O)c2ccccc2)cc1,.,1,.,8,i
Oc1ccc(/C=N/Nc2nn3cnnc3c3ccccc23)cc1,.,0,.,98*,.
COc1ccc(-c2nc(=S)[nH][nH]2)cc1,0.82,1,38,4,i
CC(C)(C)C(=O)CNS(=O)(=O)c1ccc(S(=O)(=O)NC2CCCC2)cc1,.,0,-29,-2,i
O=C(CCl)Nc1cccc2ncccc12,4*,1,-17,-2,i
C=CCOc1ccccc1CNCCNC(=O)c1nonc1N,0.12,0,.,1,+
